Screen size: about 5,500 compounds; about 2,000 (36%) were called active. Roughly 18% stayed inconclusive and do not appear here. Some of the results follow. Values without a mark were called inactive. Rule as the data show it: active = normalized growth mostly below about 0.91 (no sharp cut-off); inconclusive = no clear call, values can overlap the other calls; inactive = mostly above about 0.92.
Test: chemical genetic growth profiling, strain panel (AID 1159580);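 also: tested at 20 µM; growth read once vehicle control cultures reached saturation at 30 °C; 1 = growth at the plate median or of vehicle wells; lower values mean less growth of the strain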
Settings: growth OD

For `CCCCCCOc1ccccc1C(N)=O`, which normalized growth (S. cerevisiae deletion strains, locus YJR043C, strain POL32, hits give low values) is on record?
Its normalized growth is 0.529 (active).

What about the normalized growth (S. cerevisiae deletion strains, locus YJR066W, strain TOR1, hits give low values) of the same molecule?
Its normalized growth is 0.815 (active).

And the normalized growth (S. cerevisiae deletion strains, locus YKL009W, strain mrt4, hits give low values)?
Its normalized growth is 0.768 (active).

What about the normalized growth (S. cerevisiae deletion strains, locus YKL068W, hits give low values) of the same molecule?
The normalized growth was 0.851 (active).

And the normalized growth (S. cerevisiae deletion strains, locus YKL085W, strain MDH1 (second series), hits give low values)?
Its normalized growth is 0.826 (active).

What about the normalized growth (S. cerevisiae deletion strains, locus YKL085W, strain MDH1, hits give low values) of the same molecule?
The normalized growth was 0.826 (active).

And the normalized growth (S. cerevisiae deletion strains, locus YKL160W, strain elf1, hits give low values)?
Its normalized growth is 0.883 (active).

What about the normalized growth (S. cerevisiae deletion strains, locus YKL190W, strain CNB1, hits give low values) of the same molecule?
The normalized growth was 0.281 (active).

What about the normalized growth (S. cerevisiae deletion strains, locus YKR001C, strain vps1, hits give low values) of the same molecule?
Its normalized growth is 0.678 (active).

What about the normalized growth (S. cerevisiae deletion strains, locus YKR026C, strain gcn3, hits give low values) of the same molecule?
The normalized growth was 0.948.

And the normalized growth (S. cerevisiae deletion strains, locus YKR091W, strain srl3, hits give low values)?
Its normalized growth is 0.953.

And the normalized growth (S. cerevisiae deletion strains, locus YLL001W, strain dnm1, hits give low values)?
Its normalized growth is 0.887 (active).

And the normalized growth (S. cerevisiae deletion strains, locus YLL026W, hits give low values)?
Its normalized growth is 0.877 (active).

What about the normalized growth (S. cerevisiae deletion strains, locus YLL041C, strain sdh2, hits give low values) of the same molecule?
Its normalized growth is 0.94.

What about the normalized growth (S. cerevisiae deletion strains, locus YLR027C, strain aat2, hits give low values) of the same molecule?
Its normalized growth is 0.898 (active).

And the normalized growth (S. cerevisiae deletion strains, locus YLR039C, strain RIC1, hits give low values)?
The normalized growth was 1.04.

What about the normalized growth (S. cerevisiae deletion strains, locus YLR058C, strain SHM2, hits give low values) of the same molecule?
Its normalized growth is 0.641 (active).

What about the normalized growth (S. cerevisiae deletion strains, locus YLR102C, strain apc9, hits give low values) of the same molecule?
The normalized growth was 0.667 (active).

And the normalized growth (S. cerevisiae deletion strains, locus YLR113W, strain HOG1, hits give low values)?
Its normalized growth is 0.85 (active).

And the normalized growth (S. cerevisiae deletion strains, locus YLR221C, strain rsa3, hits give low values)?
The normalized growth was 0.845 (active).

What about the normalized growth (S. cerevisiae deletion strains, locus YLR258W, strain gsy2, hits give low values) of the same molecule?
Its normalized growth is 0.862 (active).

What about the normalized growth (S. cerevisiae deletion strains, locus YLR262C, strain YPT6 (second series), hits give low values) of the same molecule?
Its normalized growth is 1.11.

What about the normalized growth (S. cerevisiae deletion strains, locus YLR262C, strain YPT6, hits give low values) of the same molecule?
The normalized growth was 0.921.

What about the normalized growth (S. cerevisiae deletion strains, locus YLR268W, strain sec22, hits give low values) of the same molecule?
Its normalized growth is 0.308 (active).

And the normalized growth (S. cerevisiae deletion strains, locus YLR320W, strain mms22, hits give low values)?
Its normalized growth is 0.59 (active).

And the normalized growth (S. cerevisiae deletion strains, locus YLR330W, strain CHS5, hits give low values)?
Its normalized growth is 0.355 (active).

What about the normalized growth (S. cerevisiae deletion strains, locus YLR342W, strain FKS1 (second series), hits give low values) of the same molecule?
The normalized growth was 0.366 (active).

What about the normalized growth (S. cerevisiae deletion strains, locus YLR342W, strain FKS1, hits give low values) of the same molecule?
The normalized growth was 0.859 (active).

What about the normalized growth (S. cerevisiae deletion strains, locus YLR357W, strain rsc2, hits give low values) of the same molecule?
Its normalized growth is 1.07.

And the normalized growth (S. cerevisiae deletion strains, locus YLR370C, strain arc18, hits give low values)?
Its normalized growth is 0.932.

And the normalized growth (S. cerevisiae deletion strains, locus YLR371W, strain rom2, hits give low values)?
The normalized growth was 0.566 (active).

And the normalized growth (S. cerevisiae deletion strains, locus YLR384C, strain iki3, hits give low values)?
The normalized growth was 0.959.

What about the normalized growth (S. cerevisiae deletion strains, locus YLR418C, strain cdc73, hits give low values) of the same molecule?
Its normalized growth is 0.207 (active).

And the normalized growth (S. cerevisiae deletion strains, locus YML016C, strain PPZ1, hits give low values)?
Its normalized growth is 0.822 (active).

What about the normalized growth (S. cerevisiae deletion strains, locus YML032C, strain rad52, hits give low values) of the same molecule?
The normalized growth was 0.526 (active).

What about the normalized growth (S. cerevisiae deletion strains, locus YML120C, strain ndi1, hits give low values) of the same molecule?
The normalized growth was 0.857 (active).

What about the normalized growth (S. cerevisiae deletion strains, locus YML124C, strain tub3, hits give low values) of the same molecule?
The normalized growth was 0.725 (active).

And the normalized growth (S. cerevisiae deletion strains, locus YMR058W, strain fet3, hits give low values)?
The normalized growth was 0.807 (active).

What about the normalized growth (S. cerevisiae deletion strains, locus YMR078C, strain ctf18, hits give low values) of the same molecule?
Its normalized growth is 0.361 (active).

And the normalized growth (S. cerevisiae deletion strains, locus YMR125W, strain sto1, hits give low values)?
The normalized growth was 0.785 (active).

And the normalized growth (S. cerevisiae deletion strains, locus YMR129W, hits give low values)?
Its normalized growth is 0.945.

And the normalized growth (S. cerevisiae deletion strains, locus YMR205C, strain PFK2, hits give low values)?
Its normalized growth is 0.835 (active).

What about the normalized growth (S. cerevisiae deletion strains, locus YMR223W, strain ubp8, hits give low values) of the same molecule?
The normalized growth was 0.55 (active).

And the normalized growth (S. cerevisiae deletion strains, locus YMR231W, strain pep5, hits give low values)?
The normalized growth was 0.979.

And the normalized growth (S. cerevisiae deletion strains, locus YMR307W, strain GAS1, hits give low values)?
The normalized growth was 0.457 (active).

And the normalized growth (S. cerevisiae deletion strains, locus YNL067W, strain RPL9B, hits give low values)?
Its normalized growth is 0.599 (active).

What about the normalized growth (S. cerevisiae deletion strains, locus YNL071W, strain lat1, hits give low values) of the same molecule?
Its normalized growth is 0.57 (active).

What about the normalized growth (S. cerevisiae deletion strains, locus YNL153C, strain GIM3, hits give low values) of the same molecule?
Its normalized growth is 0.502 (active).

What about the normalized growth (S. cerevisiae deletion strains, locus YNL183C, strain NPR1, hits give low values) of the same molecule?
The normalized growth was 0.869.

And the normalized growth (S. cerevisiae deletion strains, locus YNL209W, strain ssb2, hits give low values)?
The normalized growth was 0.902 (active).

What about the normalized growth (S. cerevisiae deletion strains, locus YNL233W, strain BNI4, hits give low values) of the same molecule?
The normalized growth was 0.326 (active).

And the normalized growth (S. cerevisiae deletion strains, locus YNL248C, strain rpa49, hits give low values)?
Its normalized growth is 0.865 (active).

What about the normalized growth (S. cerevisiae deletion strains, locus YNL250W, strain rad50, hits give low values) of the same molecule?
The normalized growth was 0.871 (active).

What about the normalized growth (S. cerevisiae deletion strains, locus YNL271C, strain bni1, hits give low values) of the same molecule?
Its normalized growth is 0.696 (active).

What about the normalized growth (S. cerevisiae deletion strains, locus YNL298W, strain CLA4, hits give low values) of the same molecule?
Its normalized growth is 0.778 (active).

And the normalized growth (S. cerevisiae deletion strains, locus YNL307C, strain MCK1, hits give low values)?
The normalized growth was 0.0873 (active).

And the normalized growth (S. cerevisiae deletion strains, locus YNL322C, strain KRE1 (second series), hits give low values)?
The normalized growth was 0.978.

What about the normalized growth (S. cerevisiae deletion strains, locus YNL322C, strain KRE1, hits give low values) of the same molecule?
Its normalized growth is 0.705 (active).

What about the normalized growth (S. cerevisiae deletion strains, locus YNR049C, strain mso1, hits give low values) of the same molecule?
Its normalized growth is 0.942.

And the normalized growth (S. cerevisiae deletion strains, locus YNR052C, strain pop2, hits give low values)?
The normalized growth was 0.797 (active).

And the normalized growth (S. cerevisiae deletion strains, locus YOL006C, strain TOP1, hits give low values)?
The normalized growth was 0.135 (active).

And the normalized growth (S. cerevisiae deletion strains, locus YOL012C, strain htz1)?
Its normalized growth is 0.5.

What about the normalized growth (S. cerevisiae deletion strains, locus YOL147C, strain pex11, hits give low values) of the same molecule?
Its normalized growth is 0.243 (active).

And the normalized growth (S. cerevisiae deletion strains, locus YOR001W, strain rrp6, hits give low values)?
Its normalized growth is 0.904.

What about the normalized growth (S. cerevisiae deletion strains, locus YOR061W, strain CKA2, hits give low values) of the same molecule?
Its normalized growth is 0.794 (active).

What about the normalized growth (S. cerevisiae deletion strains, locus YOR069W, strain VPS5, hits give low values) of the same molecule?
The normalized growth was 0.798 (active).

And the normalized growth (S. cerevisiae deletion strains, locus YOR070C, strain gyp1, hits give low values)?
The normalized growth was 0.891 (active).

And the normalized growth (S. cerevisiae deletion strains, locus YOR080W, strain dia2, hits give low values)?
Its normalized growth is 0.951.

And the normalized growth (S. cerevisiae deletion strains, locus YOR083W, strain WHI5, hits give low values)?
Its normalized growth is 0.855 (active).

What about the normalized growth (S. cerevisiae deletion strains, locus YOR106W, strain vam3, hits give low values) of the same molecule?
The normalized growth was 0.861 (active).

What about the normalized growth (S. cerevisiae deletion strains, locus YOR136W, strain idh2, hits give low values) of the same molecule?
The normalized growth was 0.719 (active).

What about the normalized growth (S. cerevisiae deletion strains, locus YOR144C, strain elg1, hits give low values) of the same molecule?
The normalized growth was 0.485 (active).

What about the normalized growth (S. cerevisiae deletion strains, locus YOR184W, strain ser1, hits give low values) of the same molecule?
The normalized growth was 0.187 (active).

What about the normalized growth (S. cerevisiae deletion strains, locus YOR231W, strain MKK1, hits give low values) of the same molecule?
Its normalized growth is 0.877.

And the normalized growth (S. cerevisiae deletion strains, locus YOR265W, strain rbl2, hits give low values)?
The normalized growth was 0.929.

And the normalized growth (S. cerevisiae deletion strains, locus YOR270C, strain vph1, hits give low values)?
The normalized growth was 0.446 (active).

And the normalized growth (S. cerevisiae deletion strains, locus YOR290C, strain snf2, hits give low values)?
Its normalized growth is 0.87.

What about the normalized growth (S. cerevisiae deletion strains, locus YOR316C, strain cot1, hits give low values) of the same molecule?
The normalized growth was 0.567 (active).

What about the normalized growth (S. cerevisiae deletion strains, locus YPL051W, strain arl3, hits give low values) of the same molecule?
The normalized growth was 0.878 (active).

And the normalized growth (S. cerevisiae deletion strains, locus YPL078C, strain atp4, hits give low values)?
The normalized growth was 0.729 (active).

What about the normalized growth (S. cerevisiae deletion strains, locus YPL106C, strain sse1, hits give low values) of the same molecule?
The normalized growth was 1.01.

What about the normalized growth (S. cerevisiae deletion strains, locus YPL240C, strain hsp82, hits give low values) of the same molecule?
Its normalized growth is 0.945.

What about the normalized growth (S. cerevisiae deletion strains, locus YPL256C, strain CLN2, hits give low values) of the same molecule?
The normalized growth was 0.864.

And the normalized growth (S. cerevisiae deletion strains, locus YPR119W, strain clb2, hits give low values)?
Its normalized growth is 0.625 (active).

And the normalized growth (S. cerevisiae deletion strains, locus YPR141C, strain kar3, hits give low values)?
The normalized growth was 0.825 (active).

What about the normalized growth (S. cerevisiae deletion strains, locus YPR163C, strain tif3, hits give low values) of the same molecule?
The normalized growth was 0.142 (active).

And the normalized growth (S. cerevisiae deletion strains, locus YPR167C, strain met16, hits give low values)?
Its normalized growth is 0.627 (active).

What about the normalized growth (S. cerevisiae deletion strains, strain wtn01, hits give low values) of the same molecule?
Its normalized growth is 0.444 (active).

And the normalized growth (S. cerevisiae strains, strain wild type, hits give low values)?
Its normalized growth is 0.559 (active).

Reference: PubChem BioAssay AID1159580 (chemical genetic matrix, 2015)
